# Source: PubChem BioAssay
# VDR inh – Inhibitors of the vitamin D receptor (VDR): qHTS | hit rate 0.93% among 400,000 | VDR-SRC2-3 peptide fluorescence polarization, 2 h | AID 504847, 2011 | Potency, µM, without a hit: max response, negative = inhibition, usual class: inhibitors
# Target sequence (P11473 whole entry, looked up): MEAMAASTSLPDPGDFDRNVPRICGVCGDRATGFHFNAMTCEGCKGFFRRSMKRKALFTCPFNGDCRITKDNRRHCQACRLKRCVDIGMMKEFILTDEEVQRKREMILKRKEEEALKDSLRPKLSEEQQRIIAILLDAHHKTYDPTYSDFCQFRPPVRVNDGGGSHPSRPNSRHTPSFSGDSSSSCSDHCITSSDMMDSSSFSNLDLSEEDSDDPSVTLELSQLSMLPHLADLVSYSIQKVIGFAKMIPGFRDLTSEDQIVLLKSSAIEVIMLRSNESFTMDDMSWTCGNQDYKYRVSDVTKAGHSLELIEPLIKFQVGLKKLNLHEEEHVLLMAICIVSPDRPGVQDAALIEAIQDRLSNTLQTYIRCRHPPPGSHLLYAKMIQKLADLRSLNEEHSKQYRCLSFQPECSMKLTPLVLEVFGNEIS
#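 Two reagent solutions held at 4 deg C in the dark were dispensed, compounds pinned at 23 nl, and the mixture incubated 2 h at room temperature. Read-out: fluorescence polarization of VDR–SRC2-3 peptide binding.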
# Tau fibril FP – qHTS for Inhibitors of Tau Fibril Formation, Fluorescence Polarization | Microtubule-associated protein tau (Homo sapiens), P10636 | K18 P301L tau heparin fibrillization, Alexa594 FP, 6 h | Potency, µM (series often up to 57.7 µM), inactives show at the highest dose activity, negative = inhibition, hits mostly inhibitors | hit rate 0.39% among 280,000; note: nearly all actives have a fitted effect of over 55% in size
#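 Recombinant K18 P301L […], labeled with Alexa 594 at 0.24 uM over 15 uM unlabeled; heparin inducer 20 uM final; 37 C, 6 hr; FP endpoint.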
# Tau fluor counter – Counterscreen qHTS for Inhibitors of Tau Fibril Formation, Fluorescence Polarization. Potency, µM (highest dose often 57.7 µM), inactives show top-dose activity change, negative = decrease. tau K18 P301L Alexa594 fluorescence, heparin fibrillization. AID 1463, 2008. hit rate 0.93% among 280,000; note: nearly all actives have a fitted effect of over 55% in size
#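 Human tau K18 P301L (15 uM unlabeled, 0.24 uM Alexa 594-labeled) in 100 mM sodium acetate pH 7 with 20 uM heparin, 6 hr at 37 C. ThT 30 uM added, 1 hr ambient; Alexa 594 FP and total fluorescence read at 555/632 nm.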
# PLK1 PBD block – qHTS for Inhibitors of PLK1-PDB (polo-like kinase 1 - polo-box domain): Primary Screen; Serine/threonine-protein kinase PLK1 (Homo sapiens), P53350; Plk1 PBD binding of FITC phosphopeptide, fluorescence polarization; Potency, µM, inactives show max response, negative = inhibition, usual class: inhibitors; hit rate 2.8% among 360,000; AID 720504, 2013; note: series mostly up to about 57 µM; nearly all actives have a fitted effect of over 65% in size
# Tau fibril ThT – qHTS for Inhibitors of Tau Fibril Formation, Thioflavin T Binding | Potency, µM (highest dose often 57.4 µM), for the others: at the top dose activity, negative = inhibition, usual class: inhibitors | hit rate 2.1% among 270,000 | Microtubule-associated protein tau (Homo sapiens), P10636 | recombinant tau K18 P301L (four-repeat tau fragment), heparin-induced fibrillization, ThT fluorescence; note: nearly all actives have a fitted effect of over 55% in size
#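 Heparin-induced (20 uM) aggregation of recombinant human K18 P301L tau, 15 uM unlabeled with 0.24 uM labeled, pH 7 acetate buffer, 6 hr at 37 C with compound. Fibrils quantified by 30 uM ThT fluorescence after 1 hr ambient incubation.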
# Sfp PPTase inh – qHTS Assay for Inhibitors of Bacillus subtilis Sfp phosphopantetheinyl transferase (PPTase) | 4'-phosphopantetheinyl transferase ffp (Bacillus subtilis), Q9F4F7 | Biochemical Sfp PPTase activity, qHTS | Potency, µM, for the others: largest response in the series, negative = inhibition, most hits filed as inhibitors | hit rate 3.5% among 310,000;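 note: the enzyme is Sfp with the accession as filed and its product quenches rhodamine fluorescence; 0% = enzyme reaction without inhibitor and -100% = no enzyme wells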
#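 After 15 min at room temperature with compound, 15 nM Sfp received 5 uM rhodamine-CoA plus 12.5 uM BHQ-2-ybbR (50 mM Hepes pH 7.6, 10 mM MgCl2). Rate came from the fluorescence difference over 30 min, ex 525/em 598 nm.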
# * = called active by the depositor; u = inconclusive; x = not tested or not shown; [ ] = dose if it differs, or a comment. Hits are enriched below; roughly 6% of the tested compounds scored in any of these assays. Calls come from the whole dose curve; as a rule, active = well fitted curve in the direction sought with a large enough effect; inconclusive = small, poorly fitted or top-dose-only effect, or another doubt; inactive = no such curve, though single readings can be large; an effect the other way counts as inactive or inconclusive. Unless noted, % is set by controls: 0 for no effect and ±100 for the full control effect; potency is the fitted concentration of half-maximal effect.
SMILES,VDR inh,Tau fibril FP,Tau fluor counter,PLK1 PBD block,Tau fibril ThT,Sfp PPTase inh
Cc1nc(N2CCCCC2)sc1C(=O)c1cccc([N+](=O)[O-])c1,-23.6%,10.7%,-17.9%,-12.2%,-12.2%,7.1%
CN(C)C(=O)c1ccc(-c2cncnc2-n2ccnc2)cc1,u,x,x,x,x,6.1%
Cc1cc(NC(=O)C2CCN(S(=O)(=O)c3cccs3)CC2)no1,-15.2%,-0.3%,-0.7%,-16.5%,-3.6%,14.6%
CC(=O)N[C@@H]1C(O)OC(CO)C(O)C1O (stereo partly drawn),5.7%,4.4%,0.3%,x,4.1%,-10.1%
CCN1C(=O)[C@H]2[C@@H](c3ccc(-c4ccc(OC)cc4)cc3)N3CCC[C@@]3(C(=O)OC)[C@H]2C1=O,-21.4%,x,x,2.1%,x,x
COc1ccc(NC(=O)c2oc3ccccc3c2NC(=O)C23CC4CC(CC(C4)C2)C3)cc1,13.1%,u,u,x,u,x
Cc1cncc(NCc2cccc(Cl)c2)n1,x,x,x,-1.0%,x,x
COc1ccc(C(=O)NC2CCCCCCC2)cc1OC,-12.2%,x,x,-16.6%,x,x
COc1ccccc1NS(=O)(=O)c1cccc(-n2c(O)c(C=Nc3ccccc3C(=O)O)c3ccccc3c2=O)c1,-18.1%,-16.6%,u,29.9µM*,15.8µM*,-5.4%
O=C(CSc1ccc(-c2ccco2)nn1)NCc1ccccc1,-11.6%,-8.4%,-10.6%,-10.4%,u,22.4µM*
Cc1nc(CSc2ccc(Cl)cc2)cc(N2CCOCC2)n1,-3.9%,4.1%,-5.0%,u,-11.9%,-4.7%
CCOC(=O)Cc1csc(NC(=O)Cn2cnc3c2c(=O)n(C)c(=O)n3C)n1,u,11.0%,-6.3%,11.9µM*,-10.4%,-3.2%
CCOC(=O)c1cnc(SSc2ncc(C(=O)OCC)c(N)n2)nc1N,u,x,x,1.06µM*,x,7.94µM*
N#CC1=C(N)NC(SCc2ccccc2)=C(C#N)C12CCCC2,u,8.5%,u,u,-14.0%,-0.9%
N#C/C(=C\c1cccs1)C(=O)c1ccccc1,-14.1%,3.8%,-14.1%,6.7µM*,x,-6.8%
O=C(Nc1ccc(N2CCCC2)cc1)C(Cl)c1ccccc1 (stereo not drawn),44.7µM*,31.6µM*,u,-29.0%,25.1µM*,44.7µM*
COc1ccc(C(=O)/C(C#N)=N/Nc2cccc([N+](=O)[O-])c2)cc1,11.5%,5.5%,u,u,7.94µM*,-9.8%
O=C(O)CC1NCCc2ccccc21 (stereo not drawn),-11.7%,5.5%,-0.1%,29.9µM*,-3.8%,14.6%
O=C(O)c1cc(-c2ccco2)nn1-c1ccc(Cl)cc1,u,0.4%,-3.5%,u,-15.6%,15.8µM*
Cc1ccccc1C(=O)NNC(=O)C1CC(=O)N(c2ccc3c(c2)OCCO3)C1 (stereo not drawn),-20.6%,x,x,-1.1%,x,x
Cc1ccc2nc(NC(=O)COC(=O)c3ccc(Br)o3)sc2c1,-17.3%,u,u,u,u,25.1µM*
CCOC(=O)c1sc(=S)n(-c2ccc(C)cc2)c1N,u,-5.3%,-25.6%,10.6µM*,u,39.8µM*
